In PubChem BioAssay (NCI):
This is part of a sample that, as a whole, favours compounds with a hit. Of some 83,000 tested, about 20% had one in any assay.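 Compound tested at a single concentration for 48 hours in 96-well plates; a percent growth value below 10 was scored as active.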 Calls of active or inactive are those of the source.

Columns and labels:
Test in all cases: NCI-60 one-dose screen, 48 h (100 = growth as untreated, 0 = no growth, -100 = all killed)
HCT-15 colon = conditions: 10 µM unless noted
HT29 colon = conditions: 10 µM unless noted
SNB-75 CNS = conditions: 10 µM unless noted
SNB-19 CNS = conditions: 10 µM unless noted
U251 CNS = conditions: 10 µM unless noted
SK-MEL-5 melanoma = conditions: 10 µM unless noted
UACC-62 melanoma = conditions: 10 µM unless noted
LOX IMVI melanoma = conditions: 10 µM unless noted
SK-MEL-28 melanoma = conditions: 10 µM unless noted
SK-MEL-2 melanoma = conditions: 10 µM unless noted
EKVX NSCLC = conditions: 10 µM unless noted
SN12C renal = conditions: 10 µM unless noted
UO-31 renal = conditions: 10 µM unless noted
TK-10 renal = conditions: 10 µM unless noted
A498 renal = conditions: 10 µM unless noted
CCRF-CEM leukemia = conditions: 10 µM unless noted
MOLT-4 leukemia = conditions: 10 µM unless noted
ACHN renal = conditions: 10 µM unless noted
PC-3 prostate = conditions: 10 µM unless noted
CAKI-1 renal = conditions: 10 µM

Measured: growth

Nc1nc(-c2cc3c(cc2Cl)NC(=O)/C3=C/c2ccc(Cl)cc2)cs1
inactive: HCT-15 colon 49.6% | HT29 colon 35.6% | SNB-75 CNS 49.1% | SNB-19 CNS 31.2% | U251 CNS 21.8% | UACC-62 melanoma 36% | LOX IMVI melanoma 12.6% | SK-MEL-28 melanoma 45.4% | SK-MEL-2 melanoma 36.6% | EKVX NSCLC 35.3% | SN12C renal 48.8% | UO-31 renal 54.3% | TK-10 renal 82.3% | A498 renal 74.8% | CCRF-CEM leukemia 19% | MOLT-4 leukemia 15.5%
active: SK-MEL-5 melanoma 6.5%

FC(F)(F)c1cn(CCN2CCOCC2)c2ncnc(Cl)c12
active: LOX IMVI melanoma -63.9% | UO-31 renal -85.5%
inactive: HCT-15 colon 14.9% | HT29 colon 72.7% | SNB-75 CNS 78.1% | SNB-19 CNS 22.5% | U251 CNS 71.2% | SK-MEL-5 melanoma 42.5% | UACC-62 melanoma 53.2% | SK-MEL-28 melanoma 72.4% | SK-MEL-2 melanoma 41.3% | EKVX NSCLC 92.6% | SN12C renal 71.2% | TK-10 renal 113% | ACHN renal 64.7% | A498 renal 105% | MOLT-4 leukemia 40.4%

Clc1ccc(OCc2nc(-c3ccccc3)n[nH]2)c(Cl)c1
inactive: HCT-15 colon 101% | SNB-75 CNS 93.6% | SNB-19 CNS 99.3% | U251 CNS 95.5% | PC-3 prostate 87.3% | SK-MEL-5 melanoma 100% | UACC-62 melanoma 95.6% | LOX IMVI melanoma 94.6% | SK-MEL-28 melanoma 110% | SK-MEL-2 melanoma 103% | EKVX NSCLC 93.8% | SN12C renal 96.6% | UO-31 renal 77.1% | TK-10 renal 122% | ACHN renal 98% | A498 renal 104%

CC1(C)CC(=O)C2=C(C1)OC1=C(C(=O)CC(C)(C)C1)C2c1ccc(OCc2cn(-c3ccc(F)cc3F)nn2)cc1
inactive: HCT-15 colon 105% | HT29 colon 96.9% | SNB-75 CNS 104% | SNB-19 CNS 99.9% | U251 CNS 91.7% | SK-MEL-5 melanoma 58.4% | LOX IMVI melanoma 97.7% | SK-MEL-28 melanoma 103% | SK-MEL-2 melanoma 93.8% | EKVX NSCLC 99.4% | SN12C renal 99.4% | UO-31 renal 89.6% | TK-10 renal 109% | A498 renal 46.9% | CCRF-CEM leukemia 84.9% | MOLT-4 leukemia 77.2%

C#CC(=O)/C=C/CCCCCCC#CC(=O)CCC(=O)C#CCCCCCC/C=C/C(=O)C#C
active: HT29 colon 6.4% | UACC-62 melanoma 5.38% | LOX IMVI melanoma -70.2% | SN12C renal -24.5% | UO-31 renal -90.7% | CCRF-CEM leukemia -45.5% | MOLT-4 leukemia -32.2%
inactive: HCT-15 colon 12.4% | SNB-75 CNS 56% | SNB-19 CNS 32% | U251 CNS 18% | SK-MEL-5 melanoma 52.8% | SK-MEL-28 melanoma 12.8% | SK-MEL-2 melanoma 82.1% | EKVX NSCLC 25.4% | TK-10 renal 32.5% | A498 renal 93.4%

OCc1cn(-c2ccc(Cl)cc2)nc1-c1ccc(O)cc1
inactive: HCT-15 colon 93.7% | HT29 colon 92.6% | SNB-75 CNS 83.3% | SNB-19 CNS 104% | U251 CNS 106% | SK-MEL-5 melanoma 95.4% | UACC-62 melanoma 100% | LOX IMVI melanoma 92.2% | SK-MEL-28 melanoma 108% | SK-MEL-2 melanoma 95.8% | EKVX NSCLC 89.7% | SN12C renal 94.3% | UO-31 renal 63.5% | TK-10 renal 102% | A498 renal 96.9% | CCRF-CEM leukemia 50.3% | MOLT-4 leukemia 53.6%

Cc1cccc(Cc2cnc(NC(=O)CCc3ccc(C)o3)s2)c1
active: HCT-15 colon 7.47% | HT29 colon 0.165% | SK-MEL-5 melanoma -11.7% | A498 renal -11.7% | CCRF-CEM leukemia 5.94% | MOLT-4 leukemia 8.52%
inactive: SNB-75 CNS 23.9% | SNB-19 CNS 23.1% | U251 CNS 27.2% | LOX IMVI melanoma 29.9% | SK-MEL-28 melanoma 61% | SK-MEL-2 melanoma 30.6% | EKVX NSCLC 43.8% | SN12C renal 31.1% | UO-31 renal 34% | TK-10 renal 63.6%

COc1ccc2c(c1)/C(=C/c1c(-c3cc(OC)c(OC)c(OC)c3Br)nc3sccn13)C(=O)N2
inactive: HCT-15 colon 109% | HT29 colon 103% | SNB-75 CNS 109% | SNB-19 CNS 106% | U251 CNS 93.4% | SK-MEL-5 melanoma 83.1% | LOX IMVI melanoma 64.7% | SK-MEL-28 melanoma 123% | SK-MEL-2 melanoma 87.3% | EKVX NSCLC 84.6% | SN12C renal 120% | UO-31 renal 83.3% | TK-10 renal 118% | ACHN renal 86.5% | A498 renal 108% | CCRF-CEM leukemia 81%

COc1ccc(Cl)cc1NC(=O)c1cc2c([nH]1)-c1nc(N)sc1CCC2
inactive: HCT-15 colon 97.7% | HT29 colon 83.2% | SNB-75 CNS 105% | SNB-19 CNS 112% | U251 CNS 101% | SK-MEL-5 melanoma 101% | LOX IMVI melanoma 91.7% | SK-MEL-28 melanoma 103% | SK-MEL-2 melanoma 98% | EKVX NSCLC 92.5% | SN12C renal 97.4% | UO-31 renal 79.4% | TK-10 renal 97.8% | A498 renal 95.9% | CCRF-CEM leukemia 86.7% | MOLT-4 leukemia 62%

CCCCCCCCCCCC(=O)OCCNC(=O)C[n+]1ccccc1
inactive: HCT-15 colon 110% | HT29 colon 93.7% | SNB-75 CNS 96.5% | SNB-19 CNS 102% | U251 CNS 101% | SK-MEL-5 melanoma 100% | UACC-62 melanoma 104% | LOX IMVI melanoma 106% | SK-MEL-28 melanoma 109% | SK-MEL-2 melanoma 97.7% | EKVX NSCLC 91.8% | SN12C renal 102% | UO-31 renal 83% | TK-10 renal 101% | ACHN renal 99.9% | MOLT-4 leukemia 104%

COc1cc(/C=C2/Oc3cc4occc4c(OC)c3C2=O)ccc1OCC(=O)Nc1ccncc1
inactive: HCT-15 colon 112% | HT29 colon 104% | SNB-75 CNS 96.5% | SNB-19 CNS 106% | U251 CNS 108% | SK-MEL-5 melanoma 100% | UACC-62 melanoma 93.5% | LOX IMVI melanoma 99.5% | SK-MEL-28 melanoma 117% | SK-MEL-2 melanoma 102% | EKVX NSCLC 97.4% | SN12C renal 104% | UO-31 renal 70.3% | TK-10 renal 127% | A498 renal 111% | MOLT-4 leukemia 110%

COc1ccc(C(=O)Cn2cnc3c(Nc4cc(C(=O)Nc5ccc(N6CCN(CCO)CC6)cc5)ccc4C)ncnc32)cc1
inactive: HCT-15 colon 102% | HT29 colon 101% | SNB-75 CNS 79.4% | SNB-19 CNS 108% | U251 CNS 105% | SK-MEL-5 melanoma 102% | UACC-62 melanoma 104% | LOX IMVI melanoma 94.2% | SK-MEL-28 melanoma 105% | SK-MEL-2 melanoma 100% | EKVX NSCLC 99% | SN12C renal 104% | UO-31 renal 87.6% | TK-10 renal 102% | ACHN renal 103% | A498 renal 111% | CCRF-CEM leukemia 105% | MOLT-4 leukemia 90%

CN(CCNCc1ccccn1)CCNCc1ccccn1
inactive: SNB-75 CNS 12.9% | SNB-19 CNS 44.7% | U251 CNS 11% | SK-MEL-28 melanoma 10.7% | EKVX NSCLC 23.8% | SN12C renal 27.9%
active: HCT-15 colon 9.87% | HT29 colon 7.47% | SK-MEL-5 melanoma -31.7% | UACC-62 melanoma 4.5% | LOX IMVI melanoma 9.32% | SK-MEL-2 melanoma -2.1% | UO-31 renal -11.8% | ACHN renal 0.79% | CAKI-1 renal -42% | A498 renal -91.9% | MOLT-4 leukemia 1.98%

Cc1ccc(Cn2cc(COc3ccc4c5ccnc(C)c5n(CCCc5ccccc5)c4c3)nn2)cc1
inactive: HCT-15 colon 86.2% | HT29 colon 71.8% | SNB-75 CNS 97.6% | SNB-19 CNS 99.4% | U251 CNS 110% | SK-MEL-5 melanoma 80.4% | UACC-62 melanoma 95% | LOX IMVI melanoma 91.1% | SK-MEL-28 melanoma 104% | SK-MEL-2 melanoma 94.7% | EKVX NSCLC 80.7% | SN12C renal 94.5% | UO-31 renal 55.7% | TK-10 renal 97.8% | A498 renal 73.5% | CCRF-CEM leukemia 91.9% | MOLT-4 leukemia 78.2%

CCOC(=O)c1noc2c1CCc1c-2cn(Cc2ccc(OC)cc2)c1-c1cc(OC)c(OC)c(OC)c1
active: HT29 colon 4.06%
inactive: HCT-15 colon 23.5% | SNB-75 CNS 14% | SNB-19 CNS 24.4% | U251 CNS 18.4% | SK-MEL-5 melanoma 16.9% | UACC-62 melanoma 22.4% | LOX IMVI melanoma 42.3% | SK-MEL-28 melanoma 58.1% | SK-MEL-2 melanoma 35.4% | EKVX NSCLC 48.6% | SN12C renal 44.7% | UO-31 renal 30.9% | TK-10 renal 68.8% | A498 renal 56.2% | CCRF-CEM leukemia 15% | MOLT-4 leukemia 18.5%

COc1ccc(C2=NN(C(=O)COc3ccc(Cl)cc3)C(O)(c3cc(F)c(Cl)cc3Cl)C2)cc1OC (stereo not given)
inactive: SNB-19 CNS 62.7% | U251 CNS 55.5% | SK-MEL-5 melanoma 65.4% | UACC-62 melanoma 52.5% | SK-MEL-2 melanoma 68.3% | EKVX NSCLC 61.6% | SN12C renal 19.8% | TK-10 renal 16% | A498 renal 141%
active: HCT-15 colon 4.88% | HT29 colon -75.9% | SNB-75 CNS 3.94% | LOX IMVI melanoma -35.6% | SK-MEL-28 melanoma -51.6% | UO-31 renal -86.6% | ACHN renal 5.24% | CCRF-CEM leukemia -62.1% | MOLT-4 leukemia -32%

COc1ccc(/C=C/C(=O)/C=C(/C=C/c2ccc(OC)c(OC)c2OC)OB(F)F)c(OC)c1OC
inactive: SNB-75 CNS 94.5% | SNB-19 CNS 57.1% | PC-3 prostate 29.1% | SK-MEL-5 melanoma 36.8% | UACC-62 melanoma 35.4% | SK-MEL-28 melanoma 41% | SK-MEL-2 melanoma 76% | EKVX NSCLC 65.8% | SN12C renal 20.6% | UO-31 renal 16.8% | TK-10 renal 35.6% | A498 renal 95.1%
active: HCT-15 colon 9.58% | U251 CNS 4.99% | LOX IMVI melanoma -5.79% | ACHN renal -16.4% | CCRF-CEM leukemia -2.62% | MOLT-4 leukemia 3.43%
